Test results as given in PubChem BioAssay (NCATS).
Where “and” joins values, the source holds several entries; their conditions need not be identical. Identical values can stand only once. Inconclusive results are not listed. Entries that show only a call come without a potency. Some compounds were tested as several samples or in several runs, with calls that do not always agree. Calls of active or inactive are those of the source. Calls follow the shape of the dose curve; as a rule, active = well fitted inhibition curve with a large enough effect; inconclusive = small, poorly fitted or top-dose-only effect; inactive = no such curve, though single readings can be large or run the other way.

Test: NS1 protein of Zika virus - qHTS assay to identify small molecule inhibitors in human HEK 293 cells (AID 1347053); also: nearly all actives have a fitted effect of over 55% in size
Settings: HEK293 ZIKV MR766 infection, NS1 TR-FRET, 24 h; series mostly up to 46.1 µM; activity change, negative = inhibition: at the top concentration
Procedure, shortened: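 HEK 293; 20 h pre-culture, 37 C/5% CO2; cpd 1 h pre-infection; ZIKV MR766, MOI = 0.5, 24 h, 37 C; TR-FRET NS1 readout (two anti-NS1 Abs); norm. to no-virus vs infected.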
Potency is read from the fitted curve at half-maximal effect.

Row | Structure (SMILES) | Potency | activity change, negative = inhibition
1 | O=C(O)c1cn(C2CC2)c2cc(N3CCNCC3)c(F)cc2c1=O | inactive | –
2 | Cc1cccc(N(C)C(=S)Oc2ccc3ccccc3c2)c1 | inactive | –
3 | NC1(c2ccc(-c3nc4ccn5c(=O)[nH]nc5c4cc3-c3ccccc3)cc2)CCC1 | 9.35 µM (active) | –
4 | CNS(=O)(=O)CCc1ccc2[nH]cc(C3CCN(C)CC3)c2c1 | inactive | –
5 | CNC(=O)c1cc(Oc2ccc(NC(=O)Nc3ccc(Cl)c(C(F)(F)F)c3)cc2)ccn1 | – | 12.9% (inactive)
6 | NC(=O)c1cccc(N)c1 | inactive | –
7 | Cc1noc(NS(=O)(=O)c2ccc(N)cc2)c1C | inactive | –
8 | COc1c(N2CCNC(C)C2)c(F)cc2c(=O)c(C(=O)O)cn(C3CC3)c12 (stereo unspecified) | inactive | –
9 | CC1=C(C(=O)O)N2C(=O)[C@@H](NC(=O)C(N)c3ccccc3)[C@H]2SC1 (stereo partly specified) | inactive | –
10 | Cc1ccnc2c1NC(=O)c1cccnc1N2C1CC1 | inactive | –
11 | COc1cnc(NS(=O)(=O)c2ccc(N)cc2)nc1 | inactive | –
12 | CCn1cc(C(=O)O)c(=O)c2cc(F)c(N3CCNCC3)cc21 | inactive | –
13 | COc1cc(NS(=O)(=O)c2ccc(N)cc2)nc(OC)n1 | inactive | –
14 | CCOCC(O)COc1ccc(NC(=O)CC[S+](C)C)cc1 (stereo unspecified) | inactive | –
15 | CCN(CC)CCn1c(=O)c(Cc2ccc(OC)cc2)nc2ccccc21 | inactive | –
16 | CCN1CCCC1CNC(=O)c1cc(S(N)(=O)=O)ccc1OC (stereo unspecified) | inactive | –
17 | CCC(=O)O[C@]1(C(=O)SCF)[C@H](C)C[C@H]2[C@@H]3C[C@H](F)C4=CC(=O)C=C[C@]4(C)[C@@]3(F)[C@@H](O)C[C@@]21C | inactive | –
18 | CC1=CC(=O)c2ccccc2C1=O | – | 1.88% (inactive)

Row | Structure (SMILES) | Potency | activity change, negative = inhibition
19 | COc1cc2c(Nc3ccc(Br)cc3F)ncnc2cc1OCC1CCN(C)CC1 | – | -7.81% (inactive)
20 | Cc1c(-c2ccc(O)cc2)n(Cc2ccc(OCCN3CCCCCC3)cc2)c2ccc(O)cc12 | inactive | –
21 | Cn1c(=O)c2c(ncn2CC(O)CO)n(C)c1=O (stereo unspecified) | inactive | –
22 | CC1=NN(c2ccccc2)C(=O)C1 | inactive | –
23 | O=C(N[C@H](CO)[C@H](O)c1ccc([N+](=O)[O-])cc1)C(Cl)Cl | inactive | –
24 | Cc1cc(NS(=O)(=O)c2ccc(N)cc2)no1 | inactive | –
25 | COc1cc([C@@H]2c3cc4c(cc3[C@H](O)[C@H]3COC(=O)[C@H]23)OCO4)cc(OC)c1OC | inactive | –
26 | Nc1nc(F)nc2c1ncn2[C@@H]1O[C@H](CO)[C@@H](O)[C@@H]1O | inactive and 2.09 µM (active) | –
27 | O=S(=O)(c1cccc2cnccc12)N1CCCNCC1 | inactive | –
28 | Cc1oc(=O)oc1CN1CCN(c2cc3c(cc2F)c(=O)c(C(=O)O)c2n3C(C)S2)CC1 (stereo unspecified) | inactive | –
29 | CNNCc1ccc(C(=O)NC(C)C)cc1 | inactive | –
30 | CC(C(=O)O)c1ccc2c(c1)CC(=O)c1ccccc1S2 (stereo unspecified) | inactive | –
31 | CC(C)OC(=O)C(C(=O)OC(C)C)=C1SC=CS1 | inactive | –
32 | COc1ccc(-c2ccc3cc(C(=O)O)ccc3c2)cc1C12CC3CC(CC(C3)C1)C2 | inactive | –
33 | O=NN(CCCl)C(=O)NC1CCCCC1 | inactive | –
34 | CC(C)C[C@H](NC(=O)[C@H](CCc1ccccc1)NC(=O)CN1CCOCC1)C(=O)N[C@@H](Cc1ccccc1)C(=O)N[C@@H](CC(C)C)C(=O)[C@@]1(C)CO1 | 0.118 µM (active) | –
35 | O=C(O)CCn1c2c(c3ccccc31)C[C@H](NS(=O)(=O)c1ccc(F)cc1)CC2 | inactive | –
36 | NS(=O)(=O)c1cc2c(cc1Cl)NC(C(Cl)Cl)NS2(=O)=O (stereo unspecified) | inactive | –
